Data on 88 compounds can be found in PubChem BioAssay AID504652 (National Center for Advancing Translational Sciences (NCATS), 2011).

The structures appear in SMILES notation. Hit rate of the full screen: of about 360,000 compounds, about 11,000 (3.1%) were called active. Shown is part of a subset that was picked to be rich in actives. A number with no mark means an inactive call. Cut-off read from the data, not from the text of the source: active = activity change below about -30%; inactive = the rest.
% is set by controls: 0 for no effect and ±100 for the full control effect.

The target of this experiment is D(1A) dopamine receptor (Homo sapiens) (UniProt P21728). Description: Antagonist of Human D 1 Dopamine Receptor: qHTS. The note with it: HEK293 TREx D1 cells, calcium flux, dopamine EC80; at 10 µM; stronger effect = lower value. An outline of the steps: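 Antagonism measured as reduced calcium response to an EC80 dopamine addition following 180 s compound pre-read; cells were inducible HEK293 Trex D1 plated overnight at 30 C, read kinetically at 1 cycle/sec.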
Sequence of D(1A) dopamine receptor (Homo sapiens) (P21728 whole entry, looked up): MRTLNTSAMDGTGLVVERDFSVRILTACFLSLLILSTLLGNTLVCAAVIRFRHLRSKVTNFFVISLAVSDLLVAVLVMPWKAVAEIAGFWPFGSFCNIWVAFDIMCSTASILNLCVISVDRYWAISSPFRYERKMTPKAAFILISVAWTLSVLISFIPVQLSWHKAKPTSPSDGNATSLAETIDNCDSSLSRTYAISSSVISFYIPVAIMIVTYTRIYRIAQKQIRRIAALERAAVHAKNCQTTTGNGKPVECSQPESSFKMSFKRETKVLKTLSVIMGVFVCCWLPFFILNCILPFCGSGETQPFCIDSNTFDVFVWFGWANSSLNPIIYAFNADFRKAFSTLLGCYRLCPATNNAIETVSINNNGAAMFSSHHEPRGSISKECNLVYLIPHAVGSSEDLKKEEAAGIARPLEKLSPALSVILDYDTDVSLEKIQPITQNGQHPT
(qHTS replaces the single test concentration by a dilution series.)
Turning to `C#CCOCCOCCOCCNc1nc(N2CCN(C(=O)[C@H](CCCCN)n3cc([C@@H](N)C(C)CC)nn3)CC2)nc(N2CCN(C(=O)[C@H](Cc3ccc(O)cc3)n3cc([C@@H](N)C(C)CC)nn3)CC2)n1` (stereo partly drawn), the activity change, negative = inhibition is -11.3%. With `O=S(=O)(c1ccccc1)N(Cc1cccc(F)c1)c1ccccc1` the figure was -30.7% (active); with `O=C(NCCc1csc(-c2ccc(C(F)(F)F)cc2)n1)C(=O)Nc1ccc(F)c(Cl)c1`, -0.398%; with `Cc1ccc(-n2nc(C)c(C(=O)O)c2-n2cccc2)cc1`, -8.13%. The same measure for `CCn1cc2nc(SCc3cccc(F)c3)n(CCc3ccccc3)c(=O)c2n1`: 11.7%. With `Nc1c(C(=O)c2cccs2)sc2nsc(SCCN3CCCCC3)c12` the figure was -42.4% (active). With `CC(=O)NCC(=O)N1CCC(n2nccc2NC(=O)CCCc2ccccc2)CC1`, the activity change, negative = inhibition is -10.3%. For the compound `Cc1nc2c(-c3ccc(F)cc3)c(C)nn2c(C)c1CCC(=O)NCc1ccco1`, the activity change, negative = inhibition was -61.2% (active). The same measure for `COc1ccc(NC(=O)CCc2nnc3n(CC(C)C)c(=O)c4ccccc4n23)cc1OC`: 12%. The same measure for `Cc1ccc(C)c(N2CCN(C(=O)CCc3c(C)nc4c(c3C)c(=O)n(C)c(=O)n4C)CC2)c1`: 7.99%. Take `Cc1ccc2nc(-c3ccc(SCC(=O)Nc4cc(C)on4)nc3)[nH]c2c1`: the activity change, negative = inhibition is -40.5% (active). As to `CC(=O)c1cccc(NC(=O)CSc2nc3c(c(=O)[nH]2)CCC3)c1`, the activity change, negative = inhibition was -6.03%. With `NS(=O)(=O)c1ccc(CCNC(=O)CCCCCn2c(=O)[nH]c3ccccc3c2=O)cc1` the figure was 5.32%. With `CCOc1ccc(-c2n[nH]c3c2C(c2ccccc2OC)N(c2ccc(Br)cc2)C3=O)cc1` (stereo not drawn), the activity change, negative = inhibition was 9.65%. With `Cc1ccc(-c2nnc(SCC(=O)NCc3ccccc3)nc2-c2ccc(C)cc2)cc1` the figure was -16.8%. With `COc1ccccc1NC(=O)/C=C/C(N)=O` the figure was 19.1%; with `COC(=O)[C@@H](NC(=O)Nc1cc(Cl)ccc1C)C(C)C`, -41.7% (active); with `CCOC(=O)COc1nc(C)cc(C(F)(F)F)c1C#N`, -9.55%. The same measure for `CCOc1ccc(CNC(=O)c2cc(-c3ccc(Cl)s3)nc3ccccc23)cc1`: 13.1%; for `CCOc1cc(-c2noc(CCCC(=O)NC3CCCCC3)n2)ccc1OC`: -2.32%. For `COc1ccccc1NC(=O)c1sc2nc(C)c(C(=O)Nc3ccc(Cl)cc3)c(-c3ccc(Br)cc3)c2c1N`, the activity change, negative = inhibition was -7.07%. As for `CCOC(=O)C1CCN(C(=O)CSc2c3c(nc4ccc(Cl)cc24)CCCC3)CC1`, the activity change, negative = inhibition is -13.5%. With `CCc1nc2ccc(C(=O)N3CCN(c4cc(Cl)ccc4C)CC3)cc2nc1CC` the figure was 4.25%; with `CC(=O)c1ccc(NC(=O)CSc2c(C(C)C)cnc3c2c(=O)n(C)c(=O)n3C)cc1`, 1.89%; with `CCOc1ccc(C(=O)/C=C/c2cn(CC(O)CN3CCCCCC3)c3ccccc23)cc1` (stereo not drawn), -35% (active).

In the case of `Cn1c(=O)c2c(-c3ccccc3Br)n(Cc3ccccc3)cc2n(C)c1=O`, the activity change, negative = inhibition was -11.3%. On to `CCCCNC(=O)CSc1nc2cc3c(cc2c(=O)n1CCCCCC(=O)NCc1ccc2c(c1)OCO2)OCO3`, for which the activity change, negative = inhibition is -9.04%.

Regarding `COc1ccccc1CNc1ccc(-c2nc(-c3ccccc3C)no2)cc1[N+](=O)[O-]`, the activity change, negative = inhibition was -10.5%. As to `C#CCOCCOCCOCCNc1nc(N2CCN(C(=O)[C@H](C(C)C)n3cc(CCO)nn3)CC2)nc(N2CCN(C(=O)[C@H](C(C)C)n3cc(CCO)nn3)CC2)n1`, the activity change, negative = inhibition was 7.62%. The same measure for `Cc1ccc(S(=O)(=O)CCC(=O)Nc2nnc(CC(C)C)s2)cc1`: 6.37%; for `CC(C)OCCCn1c(SCC(=O)c2ccccc2)nc2c(sc3ccccc32)c1=O`: 4.36%. With `Cc1cc(C)c(NC(=O)Cn2c(SCC(=O)NCc3ccccc3)nc3ccccc32)c(C)c1` the figure was 2.9%; with `Nc1nc(NC(=O)/C=C/c2ccccc2)nn1-c1ccccc1`, -60.9% (active); with `C=C(C)CNc1cc(S(=O)(=O)N2CCOCC2)ccc1Oc1ccccc1`, -20.5%. The same measure for `CCOc1ccc(OCC)c(Nc2nc3ccccc3n3nnnc23)c1`: 1.86%; for `CSc1ccc(NC(=O)Cn2nnnc2-c2ccccc2F)cc1`: -8.36%; for `CN1CCN(C(=O)C2C3C=CC(C3)C2C(=O)O)CC1` (stereo not drawn): -15.3%. `O=C(Nc1ccccc1Br)c1cc(CN2CCCC2)on1`: the activity change, negative = inhibition is -3.7%. In the case of `O=C(COc1ccc(Cl)cc1)NCCS(=O)(=O)N1CCN(c2ccc(F)cc2)CC1`, the activity change, negative = inhibition was -39.2% (active). In the case of `O=S1(=O)CCC(NC(=S)SCc2ccccc2Br)C1` (stereo not drawn), the activity change, negative = inhibition is -63% (active).

Turning to `N#CN1CCC(NC(=O)c2ccc(F)cc2)CC1`, the activity change, negative = inhibition is -14.9%. Turning to `O=C(Nc1cc(-c2nc3ccccc3o2)ccc1Cl)c1cc([N+](=O)[O-])ccc1N1CCOCC1`, the activity change, negative = inhibition is -2.21%. On to `C=CCOc1ccc(Cl)cc1CNCCCN1CCOCC1`, for which the activity change, negative = inhibition was -32.4% (active). With `COc1cc(C(=O)NCc2ccc3c(c2)cc(C)n3C)cc(OC)c1OC` the figure was -1.99%. With `CC(C)(C)NC(=O)/C(=C/c1cccnc1)NC(=O)c1ccco1` the figure was -13.6%; with `CCc1ccc(NC(=O)CN2C(=O)CCSc3ccc(S(=O)(=O)N4CCCC4)cc32)cc1`, 4.1%. With `Cc1ccc(O)c(NC(=O)CCS(=O)(=O)c2nc(-c3ccc4c(c3)OCO4)cc(C(F)(F)F)n2)c1`, the activity change, negative = inhibition was -20.8%. The same measure for `Cc1ccc(-n2c(C)cc(/C=C(\C#N)C(=O)NCC3CCCO3)c2C)cc1` (stereo not drawn): -101% (active); for `O=C(COC(=O)[C@H](Cc1ccccc1)NC(=O)c1cccs1)Nc1cc(F)ccc1F`: -9.37%. The same measure for `Cc1cc(C(=O)COC(=O)C2CC2)c(C)n1-c1ccc(F)cc1`: -6.5%; for `Cc1nc(N2CCOCC2)c2c(C(=O)NCc3cccc(Cl)c3)c(C)oc2n1`: 6.25%. With `CCOc1ccc(CN2CCN(Cc3c[nH]c4ccccc34)CC2)cc1` the figure was 4.58%; with `CCCCN(CC)CCCNC(=O)Cn1ncc2c([nH]c3ccc(C)cc32)c1=O`, 3.23%.

As for `Cc1ccc(CNS(=O)(=O)c2ccc(-c3cc(C(F)(F)F)on3)s2)cc1`, the activity change, negative = inhibition is 0.708%.

`COC(=O)c1ccc(NC(=O)c2cc(S(=O)(=O)N3CCC(C)CC3)cn2C)cc1`: the activity change, negative = inhibition was -19.2%. The same measure for `CCOc1ccc(NC(=O)CSc2c3c(nc4ccccc24)CCCC3)cc1`: -2.6%. With `Cn1c(=O)c2c(SCC(=O)N3CCc4ccccc43)nc(-c3ccc(Cl)cc3)nc2n(C)c1=O` the figure was -4.79%; with `COc1cc(OC)c(NC(=O)c2cnc(N3CCCC3)nc2C)cc1Cl`, -35.8% (active). The same measure for `COc1cccc(CN(C)CC(=O)NCc2ccccc2Cl)c1OC`: -23.2%; for `Cc1ccc(S(=O)(=O)NCc2nc3ccccc3c(=O)n2N)cc1`: -32.4% (active).

With `CCOc1ccc(C(NC(=O)c2cc(OC)c(OC)c(OC)c2)c2cc(Cl)c3cccnc3c2O)cc1` (stereo not drawn), the activity change, negative = inhibition is 1.85%.

For the compound `COc1cccc(NS(=O)(=O)c2ccc(-c3coc(C)n3)cc2)c1`, the activity change, negative = inhibition was -22%. Regarding `Cc1cccc(N2CCN(c3ccc(C(N)=O)cc3[N+](=O)[O-])CC2)c1C`, the activity change, negative = inhibition was 9.32%. Turning to `CCc1cccc(C)c1Nc1c(-c2ccc(N(C)C)cc2)nc2ncccn12`, the activity change, negative = inhibition was 6.48%. With `Cc1ccc2cccc(OCCCOc3ccccc3CO)c2n1`, the activity change, negative = inhibition was -71.7% (active). The same measure for `CCCOC(=O)c1c(NC(=O)c2cc3nc(-c4ccc(OC)cc4)cc(C(F)(F)F)n3n2)sc2c1CCCC2`: 1.36%. With `CCOc1ccccc1CNC(=O)c1ccc(-n2c(C)cc3c2CCC(C)C3)cc1` (stereo not drawn) the figure was 6.61%; with `Cc1onc(-c2ccc(F)cc2F)c1C(=O)Nc1cccc(C(F)(F)F)c1`, -7.14%; with `CCCCNC(=O)CSc1nccn1Cc1ccccc1`, 23.5%. With `Cn1nnnc1SCCNCc1ccc(Cl)c(Cl)c1` the figure was -61.6% (active); with `O=C(CN1CCN(c2ccc(F)cc2)CC1)Nc1cccc(C(F)(F)F)c1`, -2.58%. `COC(=O)c1cc(NC(=O)c2cnc(SC)nc2-c2ccccc2)cc(C(=O)OC)c1`: the activity change, negative = inhibition is -16.6%. With `O=C(c1cc(-c2ccc(O)cc2)on1)N1CCOCC1`, the activity change, negative = inhibition is -2.21%. The same measure for `CN(C)CC/C=C1\c2ccccc2CSc2ccccc21`: -62.1% (active); for `O=C(c1cccs1)c1cn(CCOc2ccc(Cl)cc2)c2ccccc12`: -2.17%; for `CCOc1ccc(NC(=O)C(CC(C)C)N2Cc3ccccc3C2=O)cc1` (stereo not drawn): 6.62%. The same measure for `CC(C)(C)C1CCc2c(sc(NC(=O)c3ccccc3F)c2C(=O)N2CCCCC2)C1` (stereo not drawn): 4.22%; for `O=C(CNC(=O)c1ccc(Cl)cc1Cl)OC(C(=O)Nc1cc(C(F)(F)F)ccc1Cl)c1ccccc1` (stereo not drawn): 6.17%.

`Fc1ccc(Cn2nnnc2C(c2cccs2)N2CCCCCC2)cc1` (stereo not drawn): the activity change, negative = inhibition is -36.7% (active).

In the case of `COc1cn(CC(=O)Nc2cccc(C)c2C)c(CN2CCCCC2)cc1=O`, the activity change, negative = inhibition was -18.9%. The same measure for `Cc1ccc(C)n1-c1nnc(N2CCC(C(=O)NCc3ccccc3Cl)CC2)s1`: -0.53%; for `O=C(NCc1ccccc1CN1CCCC1)c1cccc(S(=O)(=O)Nc2ccc(F)cc2)c1`: 2.42%; for `CN1CCN(S(=O)(=O)c2cccc(C(=O)N3CCc4ccccc43)c2)CC1`: -0.291%. The same measure for `COc1ccc(C(=O)c2c(C)oc3cc([N+](=O)[O-])c(O)c([N+](=O)[O-])c23)cc1`: 12.5%. With `COc1ccc(OC)c(NC(=O)CSc2nc3ccccc3nc2N2CCCCC2)c1` the figure was -1.47%; with `Cc1cc(OCCCN2CCN(Cc3ccccc3)CC2)ccc1[N+](=O)[O-]`, -35.7% (active); with `Cc1cc(NS(=O)(=O)c2ccc3oc(=O)c4ncn(C)c4c3c2)ccc1Br`, -1.47%. Turning to `CCOc1ccccc1NC(=O)CN1CCN(S(=O)(=O)c2ccc(Br)cc2)CC1`, the activity change, negative = inhibition was 6.89%.
